Source: PubChem
Sampled rows, rich in hits. Any-hit rate of the full collection: about 2.2%.
CHRM4 agonist: agonists of human muscarinic M4 receptor (CHRM4). P08173. CHO-K1 hM4/Gqi5, Fluo-8 calcium fluorescence; vehicle 0%, full acetylcholine response 100%. activation, % at 3 µM. 360,000 tested, 0.14% active;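 active means activation above the run mean over all test wells plus 3 SD, cut at about 32% in these data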;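 further: peak over basal fluorescence ratio per well then scaled between controls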
Target sequence (P08173 whole entry, looked up): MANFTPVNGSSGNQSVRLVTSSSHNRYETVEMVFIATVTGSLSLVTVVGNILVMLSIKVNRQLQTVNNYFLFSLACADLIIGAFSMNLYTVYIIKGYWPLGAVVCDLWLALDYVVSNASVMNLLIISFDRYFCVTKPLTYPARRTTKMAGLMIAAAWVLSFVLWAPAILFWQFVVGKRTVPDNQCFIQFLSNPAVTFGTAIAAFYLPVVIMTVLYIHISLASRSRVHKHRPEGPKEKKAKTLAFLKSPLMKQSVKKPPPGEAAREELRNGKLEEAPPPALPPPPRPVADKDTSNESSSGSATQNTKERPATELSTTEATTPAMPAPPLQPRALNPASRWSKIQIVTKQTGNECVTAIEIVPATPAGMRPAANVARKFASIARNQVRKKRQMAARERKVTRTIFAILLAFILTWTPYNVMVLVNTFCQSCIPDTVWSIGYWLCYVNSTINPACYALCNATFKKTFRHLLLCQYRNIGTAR
CHRM4 PAM: potentiates acetylcholine response at human M4 receptor; P08173; CHO-K1 hM4/Gqi5, Fluo-8 calcium fluorescence, ACh EC20; 0% = ACh EC20, 100% = maximal ACh; activation, % at 3 µM; 360,000 tested, 0.4% active; AID 624126;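 active means activation above its plate's cutoff, the mean activation of sample wells plus 3 SD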
M4 antag: antagonists of human muscarinic M4 receptor (CHRM4); CHO-hM4 cells, ACh EC80, Fluo-8 calcium fluorescence; inhibition, % at 3 µM; 360,000 tested, 0.73% active;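 active means inhibition above its plate's cutoff, the mean inhibition of sample wells plus 3 SD, cut at about 27% in these data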
M1 ag: agonists of human M1 muscarinic receptor; P11229; AID 588814; activation, % at 3 µM; CHO-K1 hM1, Fluo-8 calcium fluorescence, agonist mode; 0% DMSO, 100% acetylcholine EC100; 360,000 tested, 0.33% active;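 active means activation above the run's mean compound activation plus 3 SD, cut at about 16% in these data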;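 further: peak over basal fluorescence ratio within a 140 s kinetic read after compound addition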
CHRM1 antagonist: antagonists of human M1 muscarinic receptor; P11229; CHO-K1 hM1, Fluo-8 calcium fluorescence, ACh EC80 antagonist; inhibition, % at 3 µM; 360,000 tested, 1.3% active;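 active means percent inhibition above its own plate's cutoff, namely the mean of that plate's compound wells plus 3 SD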;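 further: peak over basal fluorescence ratio during 140 s after agonist addition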
M1 PAM: potentiates human M1 receptor response to acetylcholine. activation, % at 3 µM. P11229. CHO-K1 hM1, Fluo-8 calcium fluorescence, ACh EC20; 0% = ACh EC20, 100% = maximal ACh. 360,000 tested, 0.088% active; in the data active means activation above about 19%, passing the limit was not always enough
Each line names hits and unclear results; the compound was inactive in the other large screens.

CCOC(=O)[C@]12CCCC=C1N(Cc1ccc(Cl)cc1Cl)C(=O)[C@H](CC(=O)NCc1ccc(C)o1)C2	none (no result: M1 ag, CHRM1 antagonist, M1 PAM)
COc1ccc(CCNC(=O)CSc2n[nH]c(N)n2)cc1OC	none
CC(NCC(=O)Nc1ccccc1C(=O)NC1CC1)c1cccc(Cl)c1 (stereo not given)	none
O=C1C=CC2(O[C@H](c3ccccc3)[C@@H](c3ccccc3)O2)[C@H](Sc2ccccc2O)C1	M4 antag 57
CN(C)C(C)(C)C#CCCCCC#CC(C)(C)N(C)C	none
Clc1cccc(CN2CCC(Cc3ccccc3)CC2)c1	none
CCc1ccc(-c2nn(-c3cc(Cl)ccc3[N+](=O)[O-])c(=O)c3ccccc23)cc1	none
O=C(CSc1ccc(Cl)cc1)NN=C1CCCCCC1	none
COc1ccc(OCCN2C(=O)c3ccccc3C2=O)c([N+](=O)[O-])c1	none
Cn1nc(C(F)(F)F)c(C(=O)Nc2ccc(F)cc2F)c1Cl	none
COc1ccccc1CNC1CCCc2ccccc21 (stereo not given)	M4 antag 30
COc1ccccc1N1CCN(C(=O)c2ccc(CS(=O)(=O)c3ccccc3OC)o2)CC1	M1 ag 17
Cc1cccn2c(=O)c(/C=C(\C#N)C(=O)NCc3ccco3)c(N3CCCC(C)C3)nc12 (stereo not given)	none
O=C(CSc1nc(C(F)(F)F)cc(=O)[nH]1)Nc1nccs1	none
Cn1c(Cl)c(/C=N/OC(=O)c2cccc(Cl)c2)c2ccccc21	none
CCOC(=O)C1=C(CC)Nc2ccccc2N/C1=N\S(=O)(=O)c1ccc2ccccc2c1	none
N#CC(Sc1ccccn1)c1ccc(Cl)cc1Cl (stereo not given)	CHRM1 antagonist 39
COc1ccc(CNC(=O)c2cccc3c(-c4cccnc4)coc23)cc1OC	CHRM1 antagonist 34
CCOc1ccc(C(=O)Nc2cc(-c3nc4ccccc4[nH]3)ccc2Cl)cc1[N+](=O)[O-]	CHRM1 antagonist 37
CCC(Sc1nc2ccc(N)cc2s1)C(=O)Nc1nccs1 (stereo not given)	none
COc1cc(C(=O)NC(=S)Nc2ccc3c(c2)OCO3)cc(OC)c1OC	none
O=C(CNC(=S)NC(=O)c1ccc(Cl)cc1)c1ccccc1	M1 PAM 32
CC(=O)Nc1ccc(OCC(O)Cn2c3ccccc3c3ccccc32)c(C)c1 (stereo not given)	M4 antag 27
Cc1ccc(OC(C)C(=O)Nc2ccc(S(=O)(=O)N3CCOCC3)cc2)cc1 (stereo not given)	M1 ag 22
O=C(NNc1nc2c(F)cccc2s1)c1ccccc1	none
COc1cccc(-c2c(C(=O)N/N=C/c3ccsc3)nnn2-c2nonc2N)c1	none
O=C(NCc1ccccc1)c1cccc(S(=O)(=O)NCc2ccccc2)c1	none
COC(CNC(=O)C1CCN(C(=O)c2cc3oc(C)cc3n2Cc2c(F)cccc2Cl)CC1)OC	none
CC(=O)Nc1ccc(NC(=S)NC(=O)C2CC2)cc1	CHRM4 PAM 25
O=C(NCCNc1ccc([N+](=O)[O-])cc1)c1ccccc1F	none
O=c1c2cc(Br)ccc2nc(-c2cccc(C(F)(F)F)c2)n1O	M1 ag 25.1
COc1ccc(CCNc2ncnc3c2oc2ccccc23)cc1OC	CHRM1 antagonist 39.8
Fc1ccc(-[n+]2nc(Nc3ccccc3)sc2-c2c3ccccc3cc3ccccc23)cc1	M1 ag 19.3
COc1ccc(C(=O)OCC(=O)NCCc2ccc(F)cc2)cc1S(=O)(=O)N1CCOCC1	CHRM1 antagonist 33
CCCCOc1ccc(C(O)C(CN2CCOCC2)c2ccccc2)cc1 (stereo not given)	none
CCn1cc(CN2CCC(n3nccc3NC(=O)CCCc3ccccc3)CC2)cn1	none
Cc1c(C(=O)N2CCN(c3ccc(F)cc3)CC2)sc2ncnc(N3CCN(c4ccccn4)CC3)c12	CHRM1 antagonist 32
Cc1c(CC(=O)NCCCCCC(=O)O)c(=O)oc2c(C)c3oc4c(c3cc12)CCCC4	CHRM4 PAM 14
